FAS-TE inh: blocks the thioesterase domain of human fatty acid synthase. recombinant FAS-TE, OMFH fluorogenic substrate, fluorescence endpoint. inhibition, % at 15 µM. 360,000 compounds, 0.67% hits. AID 602261;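 active = compounds whose normalised, plate-corrected inhibition of enzyme fluorescence in the single-dose primary screen is 50% or more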;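 also: 0% = DMSO with enzyme and 100% = substrate without enzyme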
beta cell repl: inducers of beta-cell replication in MIN6 cells | MIN6 cells proliferation, ATPlite luminescence, 48 h; cells starved in 0.2% serum; 100% = growth in 10% serum | proliferation, % at 10 µM | 330,000 compounds, 0.29% hits | AID 2380;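 active = compounds whose signal lies at least 3.5 SD above the mean of all wells on their plate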;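 also: 0% = DMSO-treated cells in low-serum medium and 100% = 10% serum control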
MPTP block: blocks calcium-induced mitochondrial swelling. isolated mouse mitochondria, Ca2+ swelling absorbance, 30 min. AID 602449. inhibition, % at 10 µM. 360,000 compounds, 1.4% hits;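 active = inhibition of 50% or more, scaled per plate between neutral and stimulator controls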;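 also: 0% = DMSO wells given calcium and 100% = 1 mM EGTA wells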
GRIN3A LBD mod: modulates the human NR3A ligand-binding domain; NR3A LBD differential scanning fluorimetry, Tm shift; 0% = protein alone, 100% = glycine-bound protein; Tm shift relative to glycine control, % at 25 µM; 340,000 compounds, 2.5% hits;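 active = melting temperature shift of at least 10% of the positive control shift, at one fixed dose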
pCIP destab: p/CIP protein destabilization. Q05BA5. F442A p/CIP-EGFP cells, EGFP fluorescence, 16 h. decrease of EGFP signal, % at 10 µM. 290,000 compounds, 0.01% hits. AID 1984;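 active = EGFP signal decrease of at least 30% at 10 µM or well 3 SD below plate mean, unless failing retest; inactive = the rest, including hits failing retest or dose response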
The depositor's hits bear a star; x = no result given. A selection: hits, their analogues and other compounds. The true share with any hit is near 4.1%.

SMILES	FAS-TE inh	beta cell repl	MPTP block	GRIN3A LBD mod	pCIP destab
Fc1cccc(Nc2ncnc3c2cnn3-c2ccccc2)c1	14.2	-3.4	4.4	27.9*	-17.6
CCCS(=O)(=O)NC(=O)C1(C)CCCN(C(=O)C2(c3ccc(Cl)cc3)CCCC2)C1 (stereo unspecified)	0.4	x	1.0	x	x
Cc1ccc(S(=O)(=O)Nc2ccccc2N(C)S(=O)(=O)c2ccc(C)cc2)cc1	27.4	-7.8	1.5	12.9*	x
CC(CNC(=O)Cn1cnc2c(NCc3ccccc3)ncnc21)c1ccccc1 (stereo unspecified)	-5.0	x	0.0	1.6	x
S=C(Nc1cccnc1)Nc1cccc2cnccc12	-2.7	1.7	1.1	-0.4	52.4*
Cc1ccc(NC(=S)NCc2ccc3[nH]c4c(c3c2)CCCC4)cc1	9.8	-7.4	3.0	11.0*	-17.2
OC(COCC(F)(F)C(F)(F)C(F)(F)C(F)F)Cn1c2ccccc2c2ccccc21 (stereo unspecified)	40.0	0.0	8.5	29.1*	-5.5
COc1ccc(NC(=O)Cn2nnc(C(=O)Nc3ccc(F)c(Cl)c3)c2N)cc1OC	-0.2	-1.6	0.5	77.5*	-2.2
Cc1ccc(NC(=O)C(=O)NCc2ccc(/C=C(/C#N)C(=O)NCc3cccnc3)o2)cc1	1.8	-3.5	1.3	-3.5	-13.9
O=C(COc1ccccc1Br)c1ccc2c(c1)OCO2	10.1	2.2	-0.3	0.9	x
Cc1cc(C(=O)COC(=O)c2ccc(NC(=O)CC#N)cc2)c(C)n1-c1ccc(OC(F)F)cc1	16.5	-1.4	0.7	16.8*	x
CCCCCCCCn1c2c(c(=N)c3ccccc31)CCC2	14.3	-5.4	33.0	-5.1	-13.4
Nc1ccn([C@@H]2O[C@H](C(=O)N3CCN(Cc4ccccn4)CC3)[C@@H](O)[C@H]2O)c(=O)n1	-8.2	x	-1.0	x	x
CC(=O)c1sc(NC(=O)CCN2C(=O)c3ccccc3C2=O)nc1C	-7.1	-2.7	3.2	17.4*	-15.5
COc1cc(/C=N/NC(=O)c2cc(-c3ccc4c(c3)OCO4)n[nH]2)ccc1O	-6.1	4.3	0.8	28.1*	-12.9
COc1ccc(Cn2c(O)c(C=Nc3ccc(O)cc3)c3ccccc3c2=O)cc1	30.6	-3.4	4.2	23.3*	-6.7
COc1cccc(Nc2ncnc3c2cnn3-c2cccc(C)c2)c1	25.9	-1.4	10.3	13.1*	-8.8
CC(C)NC(=O)c1cccc2c(-c3ccc(F)c(F)c3)coc12	13.6	x	-0.2	x	x
Cc1cc([N+](=O)[O-])ccc1P(=O)(O)c1ccc([N+](=O)[O-])cc1C	-1.8	x	4.1	15.4*	x
Cc1ccc(OCC(O)Cn2c3ccccc3c3ccccc32)cc1 (stereo unspecified)	28.2	-4.9	8.5	11.8*	3.5
CCOC(=O)N1CCN(C(=O)CSc2nnc(-c3cc(OC)cc(OC)c3)o2)CC1	6.1	-1.2	-1.7	10.7*	14.5
COc1cccc(C(=O)N2CCC[C@H]2C(=O)N2CCC[C@H]2C(=O)NCc2ccccn2)c1	-10.5	x	1.0	x	x
N#CCCN(C(=S)NC(=O)c1ccco1)c1ccccc1F	-5.6	1.1	-1.7	1.6	-0.1
Cc1cccc(NC(=O)Nc2nnc([C@H]3C[C@H](O)[C@@H](CO)O3)s2)c1	-7.2	x	0.4	x	x
COc1ccc(C(=O)NCC(=O)OCCCOC(=O)CNC(=O)c2ccc(OC)c(OC)c2)cc1OC	-5.2	3.1	1.4	0.1	8.5
SMILES	FAS-TE inh	beta cell repl	MPTP block	GRIN3A LBD mod	pCIP destab
O=C(/C=C/c1cccs1)Nc1nc(-c2ccccc2)cs1	22.3	-5.7	-0.2	17.3*	-14.7
Cc1cccc(-n2c(SCC(=O)N3CC(=O)Nc4ccccc43)nc3ccccc3c2=O)c1	7.1	-2.3	-2.6	-2.0	7.2
Cc1ccc(F)c(S(=O)(=O)NC(=O)C2(C)CCN2C(=O)c2ccc(C(F)(F)F)nc2C)c1 (stereo unspecified)	-4.2	x	0.0	x	x
COc1ccc(C(=O)Nc2ccccc2C(=O)N/N=C/c2cccc3ccccc23)cc1	25.8	-5.6	9.5	13.6*	-7.8
Oc1ccccc1C=NN=Cc1ccccc1Cl	19.6	x	0.0	12.6*	x
Cc1ccc(C(NC(=O)C2CCN(CCOc3ccccc3)CC2)c2ccccn2)cc1 (stereo unspecified)	-1.3	x	-0.4	x	x
O=C(NC1CCS(=O)(=O)C1)Oc1ccccc1 (stereo unspecified)	-8.9	-1.1	0.3	-0.6	-2.6
CC1(C(=O)NCc2ccc(Cl)cc2)CCN1C(=O)Cc1cccs1 (stereo unspecified)	-2.1	x	0.5	x	x
O=C(COC(=O)C1=COCCO1)Nc1cccc(S(=O)(=O)N2CCOCC2)c1	5.1	-2.4	-0.5	11.1*	-14.1
N#CC1C(=O)c2ccccc2C1c1ccccc1 (stereo unspecified)	1.4	x	0.5	19.6*	x
O=C(Nc1ccc2oc(=O)ccc2c1)c1ccc(-c2cccc([N+](=O)[O-])c2)o1	11.7	-6.6	4.1	35.3*	-7.3
Cc1nc(-c2ccc(NC(=O)c3ccc(Br)o3)cc2)cs1	6.3	-5.3	3.4	19.6*	0.9
N#Cc1ccc(S(=O)(=O)N2CCCCC2c2cc(C(=O)NCc3ccccc3)no2)cc1 (stereo unspecified)	-53.5	x	0.2	x	x
Cc1ccc(NC(=O)/C(C#N)=C/c2ccsc2)c(C)c1	-4.5	0.0	-0.3	11.5*	14.1
COc1cccc(-c2cc3nc(NCc4ccc(C)cc4C)n(C)c(=O)c3s2)c1	25.2	x	2.1	x	x
Nc1ccc2c(c1)C(=O)c1ccccc1-2	0.7	2.5	3.2	-1.0	x
Cc1ccsc1/C=N/Nc1nc2ccccc2s1	15.4	-4.5	7.5	23.9*	3.8
O=C(Nc1ccc2oc(=O)ccc2c1)c1ccc(-c2ccc(Cl)cc2)o1	-6.7	-2.6	4.2	27.1*	-13.5
COc1cccc2c(SCC(=O)N/N=C/c3ccc(O)cc3O)cc(C)nc12	-1.8	1.5	-1.0	26.4*	-4.4
COCC(=O)N1C[C@H]2CON(C)[C@H]2C[C@H]1c1cccc(-c2ccccc2)c1	-4.8	x	1.3	x	x
Fc1ccc(NC(=S)Nc2cccc3cnccc23)cc1	-0.9	-3.8	-0.3	-2.0	20.7
CC(=O)Nc1ccc(Nc2cc(C)c3ccccc3n2)cc1	4.4	1.8	1.9	12.6*	-4.5
CC1CCN(CC(O)Cn2c3ccccc3c3ccccc32)CC1 (stereo unspecified)	-9.7	1.5	1.6	-0.5	3.7
CCOC(=O)C1(CCc2ccccc2)CCN(C(=O)c2cc(C)nc(C)n2)CC1	2.8	0.2	1.4	2.4	0.3
N/N=C(\c1ccccc1)C12CN3CN(CN(C3)C1)C2	-12.3	-3.2	0.4	1.8	-15.6
Oc1ccccc1/C=N/Nc1ccccc1	14.0	0.2	32.2	12.7*	-11.3

High-throughput results (PubChem)
